These results are taken from PubChem BioAssay (EPA / NIEHS).

A structure can be active in one record and inactive in another. Active and inactive are the calls of the source. Rule for the calls: active = hit-call score of the fitted dose curve at least 0.9, where 1 is the maximum; inactive = score below 0.9.

The term AC50 denotes the midpoint of the concentration-response curve, whichever way the signal moves.

A short description of the test: CCTE_Shafer_MEA_dev_firing_rate_mean: CCTE's Neural Network Formation Assay for Mean Firing Rate, Shafer Lab (AID 2284031).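 For AC50: curve fitted for loss of firing so AC50 reflects decreased mean firing rate.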 The method, then: CCTE_Shafer_MEA_dev assay is conducted using Axion Biosystems 48 well microelectrode array (MEA) plates and Maestro recording system. Each well of the MEA plate contains a grid of 16 microelectrodes embedded in the culture surface. Electrically active cells, such as neurons, can be cultured over the electrodes, and electrical activity in these cells can be recorded extracellularly. The spontaneous firing of neurons is captured from each electrode on a microsecond timescale providing both temporally and spatially precise data. […] The CCTE_Shafer_MEA_dev assay uses primary cultures of rat cortical neurons. Recordings are made on days post-plating 5, 7, 9 and 12. As these cultures mature over time, neural networks develop functional activity and form cohesive networks in which electrical activity can be highly coordinated. CCTE_Shafer_MEA_dev_firing_rate_mean is 1 of 19 assay components of the CCTE_Shafer_MEA_dev assay. It measures the frequency of spikes (action potential firings) as the total number of spikes divided by the length of the recording in a microelectrode array (MEA) using Axion Biosystems Maestro 768 channel amplifier with the AxIS adaptive spike detector. The firing rate is averaged across the active electrodes to report a well-mean value. To collapse across multiple recordings made on days post-plating 5, 7, 9 and 12, the trapezoidal area-under-the-curve of the component is calculated.Data from the assay component CCTE_Shafer_MEA_dev_firing_rate_mean was analyzed into 1 assay endpoint. This assay endpoint, CCTE_Shafer_MEA_dev_firing_rate_mean, was analyzed in the negative analysis fitting direction relative to DMSO as the negative control and baseline of activity. Using a type of functional reporter, gain or loss-of-signal activity can be used to understand electrical activity.
On the day prior to culture, each well was coated thoroughly with 150 uL of 0.05% polyethyleneimine (PEI, Sigma Cat P3143) in 50 mM HEPES (Sigma Cat H7523) at a pH of 8. The plate was incubated at 37C for one hour. PEI was rinsed out with 500 uL of sterile water three times. Plates were stored at 4C until the day of culture. This culture was plated at a seeding density of 1.5 x 10^5 cells/well on a 48-well MEA plate, prepared as described above. Cells were administered via a 25 uL media/laminin ([…]; Sigma Cat L2020-1MG) drop directly onto the microelectrode array, as adding the cells with the laminin results in better attachment than pre-coating with laminin. After 2 hours, an additional 475 uL of cortical media was added and the cells returned to the incubator. Exposure starts at day 0 of plating and is continued over twelve days of network development until the experiment is terminated. Cells are fed with fresh medium on DIV 5 and 9, following the recordings on those days. The entire volume of media in the well is exchanged and any vehicle or compound treatment is renewed. Complete details are found in OP-NHEERL/ISTD/SBB/TJS/2015-03-r0 (available on request, email shafer.tim@epa.gov). Measurement of the electrical activity is non-invasive, and recordings can be made from the same plate over multiple different days of the culture. In cortical neurons, this allows for the measurement of extracellular action potentials over the period during which networks form in the MEA plate.
`c1ccc2c(c1)ccc1cc3c(ccc4ccccc43)cc12`: the molecule was classed as inactive.

Turning to `COC(F)(F)C(F)(C(F)(F)F)C(F)(F)F`, the molecule was called inactive.

For `Nc1ncn([C@@H]2O[C@H](CO)[C@@H](O)[C@H]2O)c(=O)n1`, the AC50 is 3.41 µM (active) and the molecule was called inactive.

For `CC=CC(F)(F)C(F)(F)C(F)(F)F`, the molecule was called inactive.

As for `N[C@H]1C(O)O[C@H](CO)[C@H](O)[C@@H]1O` (stereo not given in full), the molecule was classed as inactive.

Turning to `CN(C)c1ccc(C(=N)c2ccc(N(C)C)cc2)cc1`, the AC50 was 2.67 µM (active).

Regarding `CCOC(F)(F)C(F)(F)C(F)(F)C(F)(F)F`, the result was inactive.

Regarding `FC(F)=C(F)OC(F)(F)C(F)(F)C(F)(F)F`, the call was inactive.

For the molecule `CC1(C)S[C@@H]2[C@H](NC(=O)COc3ccccc3)C(=O)N2[C@H]1C(=O)O`, the outcome was inactive.
